Measurements: ChEMBL document CHEMBL3988442, “University of Dundee, Small-Polar-MMV Screening Library” (2021)
The whole screen tested about 53,000 compounds, of which about 900 (1.7%) showed an effect of 50% or more. The sample as a whole holds a higher share of strong results than the screen did.

The molecules below were run on Mycobacterium tuberculosis (assay: Cornell - Phenotypic assay to identify agents that inhibit growth of Mycobacterium tuberculosis). Details: 10 mM as filed; unlikely as a test dose.
Format: functional
Set-up: scale not given: direction of the effect not stated beside the values

Row | Compound | Percent Effect
1 | CC(O)CCN(C)C(=O)Nc1cc(F)cc(Br)c1 (configuration not stated) | 23%
2 | CCOCC1CN(C(=O)Cc2ccccn2)Cc2cn(C)nc21 (configuration not stated) | -4.26%
3 | COC(=O)N1CCC(Nc2ccc(C#N)c(Cl)c2)C1 (configuration not stated) | 66.83%
4 | Cn1nc(C2CN(S(C)(=O)=O)C2)c2nccnc21 | -1.799%
5 | Cc1noc(C)c1S(=O)(=O)N1CCc2nc(C3CCNCC3)ncc2C1.Cl | 6.846%
6 | O=S1(=O)CCC(S(=O)(=O)c2cccc(S(=O)(=O)N3CCCC3)c2)C1 (configuration not stated) | 4.254%
7 | COc1cccc(C2CC(=O)Nc3nc(N4CCCCC4)sc32)c1OC (configuration not stated) | 70.71%
8 | COc1cccc(NC(=O)NCc2cnn(C)c2)c1 | 2.363%
9 | CCSCc1cccc(NCc2cccnc2)c1 | 73.99%
10 | O=C(c1cc(C2CCCC2)no1)N1CC(O)C1 | 18.4%
11 | COc1cccc(CC(C)NC(=O)NC(C)C)c1 (configuration not stated) | 44.88%
12 | CC(C)(C)c1n[nH]cc1CNC1CCC(OCC(F)(F)F)CC1.Cl (configuration not stated) | -6.883%
13 | Cc1[nH]c2nc(CNc3ccccc3Cl)nn2c(=O)c1C | 13.95%
14 | CCOC(=O)[C@H]1CNC[C@H]1C(=O)OCC.Cl | 36.02%
15 | Cc1cc(-c2ccnn2C)nc(C2CCN(S(C)(=O)=O)CC2)n1 | 31.8%
16 | Br.O=C(CN(C1=NCCCCC1)c1ccc(Cl)cc1)c1ccccc1 | 14.11%
17 | Cc1cc2cccc(NC(=O)N3CCC(N4CCSCC4)CC3)c2o1 | 26.32%
18 | Cc1ccccc1CC1(CO)CCCN(c2ncncc2C(C)C)C1 (configuration not stated) | 81.01%
19 | Cc1nc(C)c(C(=O)N2CCc3nnc(C4CCCCN4C)n3CC2)s1 (configuration not stated) | 54.31%
20 | CCCc1cc(=O)[nH]c(SCc2ccccn2)n1 | -4.123%
21 | COCC1CCN(C(=O)c2cn(Cc3cccc(C(F)(F)F)c3)nn2)C1 (configuration not stated) | 30.37%
22 | CSCC(=O)Nc1nccn1Cc1ccc(Br)cc1 | 106.3%
23 | O=C(NCc1ccccc1)[C@H]1C[C@@H]2CN(C(=O)NC3CCCC3)C[C@H]1O2 | -33.72%

Row | Compound | Percent Effect
24 | CC(C)Oc1ncnc2c1CCN(Cc1ccco1)CC2.O=C(O)C(F)(F)F | 21.95%
25 | CCOCC(O)CN1CCN(C(=O)c2ccsc2)CC1 (configuration not stated) | 106.2%
26 | Fc1ccc(C(NCc2nnc(-c3ccco3)o2)C2CCC2)cc1 (configuration not stated) | 56.57%
27 | Clc1cc(N2CCN(C3CCOCC3)CC2)nc2[nH]ccc12 | -30.2%
28 | CCS(=O)(=O)N1CCCn2cnc(COc3cccnc3)c2C1.O=C(O)C(F)(F)F | 13.68%
29 | Cc1cc(-c2cnc(N3CCC(O)CC3)nc2-c2cccnc2C)on1 | -33.62%
30 | CN(Cc1nccs1)c1nc(-c2ccccn2)nc2c1CCNCC2 | 28.38%
31 | CCn1cnnc1CNC(=O)N1CCC(O)CC1 | -20.2%
32 | CS(=O)(=O)c1ccc(NCC2CCCO2)c(S(C)(=O)=O)c1 (configuration not stated) | -21.42%
33 | Cn1ccnc1-c1ccc(NCC2COc3ccccc3O2)nn1 (configuration not stated) | 75.27%
34 | O=C(C1CCN(c2ccnc3ccc(Br)cc23)CC1)N1CCOCC1 | -18.98%
35 | CC(=O)N1CC2(CCNCC2)c2cc(Cl)ccc21.Cl | 63.2%
36 | CCN(C(=O)c1cc(C)oc1C)C1CC1 | 4.626%
37 | O=C(O)C(F)(F)F.O=C(O)C(F)(F)F.c1cncc(OC[C@@]23CCC[C@@H]2CN(CC2CCOCC2)C3)c1 | -8.459%
38 | O=C(CN1CCOCC1)Nc1ccc(C(F)(F)F)cc1Cl | -3.484%
39 | O=C(Nc1cccnn1)NC(CCCO)c1ccccc1 (configuration not stated) | -8.222%
40 | COc1cccc(N2CCC(CNC(=O)NCc3ccco3)C2)c1 (configuration not stated) | -31.24%
41 | Cc1cnn(C2CN(Cc3nc(-c4ccccn4)no3)C2)c1 | -25.23%
42 | COc1ccc(-n2c(SC)nc(O)c(Cc3ccccc3)c2=O)cc1 | 13.52%
43 | Cc1nnc(N2CCCC3(CN(Cc4nccn4C)CCO3)C2)o1 (configuration not stated) | -3.973%
44 | CN1CCN(C)C(CNC(=O)N(C)Cc2ccc(Cl)c(F)c2)C1 (configuration not stated) | 12.24%
45 | CCc1ccc(O)c(C(=O)N2CCN(CC(=O)N(CC)CC)CC2)c1 | -14.81%
46 | CC(C)c1nccc(C2CC(=O)Nc3n[nH]c(C4CCC4)c32)n1 (configuration not stated) | 28.48%

Row | Compound | Percent Effect
47 | CC1CCCCN1C(=O)c1ccc(=O)[nH]n1 (configuration not stated) | -37.74%
48 | O=c1[nH]c2nc(N3CCSCC3)ncc2c(=O)n1-c1cccc(F)c1 | 12.37%
49 | Cc1ncncc1-c1ccnc(N)n1 | 1.831%
50 | COCCN1CCC(Cc2cnc(-c3ccccc3C(=O)O)cn2)CC1 | -34.65%
51 | Cc1noc(-c2cnc(NC3CC3)nc2-c2ccco2)c1C | 21.85%
52 | CCN1CC(C(=O)N(C)Cc2cc3cc(F)ccc3[nH]2)CC1=O (configuration not stated) | 42.66%
53 | O=C1CN([C@@H]2CC[C@@H](NS(=O)(=O)c3ccccc3F)[C@H]2O)CCN1 | -3.18%
54 | COc1cccc(NC(=O)c2nc3ccccc3n(C)c2=O)c1 | 19.08%
55 | CCc1nnc2n1CCN(C(=O)CN(C)C1CC1)C2 | -12.51%
56 | CC(=O)c1ccc(NC(=O)NCc2cccc(N(C)C)n2)cc1C | 76.43%
57 | CN1CC(=O)N(c2ccsc2)CC12CCN(S(=O)(=O)C1CC1)C2.O=C(O)C(F)(F)F (configuration not stated) | 6.764%
58 | Cc1nnsc1C(=O)NCc1nn(C2CCCC2)c2c1CCCC2 | 22.48%
59 | Cc1ncc(CNC(=O)CCc2cccs2)c(C2CCCN2C)n1 (configuration not stated) | -2.251%
60 | COCc1noc(CN2C[C@H](NS(C)(=O)=O)[C@@H](C3CC3)C2)n1 | 15.5%
61 | COCc1nc(C(=O)N2CCCC2c2noc(C)n2)cs1 (configuration not stated) | -28.82%
62 | CN(Cc1cc2cc(F)ccc2[nH]1)c1cc(C2CCCNC2)ncn1 (configuration not stated) | 13.11%
63 | NC(=O)C1CCCN(Cc2ccc(C(=O)Nc3cnns3)cc2)C1 (configuration not stated) | 2.81%
64 | CCCC1c2cccn2CCN1C(=O)Cn1cnc2sc(C)cc2c1=O (configuration not stated) | 53.74%
65 | COCc1nc2cc(NCc3ncc[nH]3)ccc2o1 | 107.7%
66 | CN(C)CC1CN(c2cnc3ccccc3n2)CCO1 (configuration not stated) | -10.68%
67 | Cc1csc(C2(NCc3csc(C4CC4)n3)CCCC2)n1 | 19.76%
